# Experiments:
# Assay in all cases: DAPPL (digital affinity profiling via proximity ligation, sequencing); 10 mM Tris-HCl pH 7.5, 50 mM NaCl, 1 mM DTT, 4% glycerol, room temperature, 30 min; GST-TFs on glutathione beads, 16-mer random dsDNA library, 0.1% formaldehyde crosslink after washing; high values mean tight binding
# Conditions in all cases: protein: recombinant; tags: N-terminal GST; dsDNA, one strand shown
# FLI1 = molecular target: T1, FLI1 (Homo sapiens, UniProt Q01543 1-452)
# T1 sequence: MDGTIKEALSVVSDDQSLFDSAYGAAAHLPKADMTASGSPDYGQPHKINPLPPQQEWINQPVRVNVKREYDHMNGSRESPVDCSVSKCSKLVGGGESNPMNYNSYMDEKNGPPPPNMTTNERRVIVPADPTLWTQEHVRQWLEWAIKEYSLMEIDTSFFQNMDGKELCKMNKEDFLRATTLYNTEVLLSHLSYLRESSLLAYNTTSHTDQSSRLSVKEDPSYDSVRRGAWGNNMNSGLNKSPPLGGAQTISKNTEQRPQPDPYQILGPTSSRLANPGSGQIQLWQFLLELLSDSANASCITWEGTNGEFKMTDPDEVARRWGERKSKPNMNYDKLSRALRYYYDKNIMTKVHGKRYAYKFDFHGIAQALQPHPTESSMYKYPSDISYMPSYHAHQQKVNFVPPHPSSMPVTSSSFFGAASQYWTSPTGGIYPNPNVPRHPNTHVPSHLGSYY
# Procedure, shortened: (§1)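 Each value of binding signal is a hexamer's read frequency for a factor divided by the same hexamer's frequency in the tag-only sample. Barcoded, bead-captured GST fusions of human transcription factors made in yeast were pooled with that sample and incubated with 200 nmole of a random double-stranded 16-mer DNA library in Tris/NaCl/DTT/glycerol buffer at room temperature for 30 min. Washing, 0.1% formaldehyde crosslinking, proximity ligation, PCR and Illumina NextSeq500 sequencing followed.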
# ELK1 = molecular target: T2, ELK1 (Homo sapiens, UniProt P19419 1-428)
# T2 sequence: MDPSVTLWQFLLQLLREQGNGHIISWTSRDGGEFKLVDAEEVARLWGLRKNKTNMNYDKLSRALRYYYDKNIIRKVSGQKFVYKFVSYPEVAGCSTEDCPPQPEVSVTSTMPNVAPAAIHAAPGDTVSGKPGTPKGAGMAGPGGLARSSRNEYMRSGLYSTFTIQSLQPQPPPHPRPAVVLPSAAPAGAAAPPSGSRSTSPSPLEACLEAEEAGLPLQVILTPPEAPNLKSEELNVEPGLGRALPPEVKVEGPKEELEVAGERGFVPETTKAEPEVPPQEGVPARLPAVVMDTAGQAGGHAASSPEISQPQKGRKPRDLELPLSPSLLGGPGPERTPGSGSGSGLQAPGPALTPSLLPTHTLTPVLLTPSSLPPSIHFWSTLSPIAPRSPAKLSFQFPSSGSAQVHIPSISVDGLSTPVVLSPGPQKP
# Procedure, shortened: as §1
# GABPA = molecular target: T3, GABPA (Homo sapiens, UniProt Q06546 1-454)
# T3 sequence: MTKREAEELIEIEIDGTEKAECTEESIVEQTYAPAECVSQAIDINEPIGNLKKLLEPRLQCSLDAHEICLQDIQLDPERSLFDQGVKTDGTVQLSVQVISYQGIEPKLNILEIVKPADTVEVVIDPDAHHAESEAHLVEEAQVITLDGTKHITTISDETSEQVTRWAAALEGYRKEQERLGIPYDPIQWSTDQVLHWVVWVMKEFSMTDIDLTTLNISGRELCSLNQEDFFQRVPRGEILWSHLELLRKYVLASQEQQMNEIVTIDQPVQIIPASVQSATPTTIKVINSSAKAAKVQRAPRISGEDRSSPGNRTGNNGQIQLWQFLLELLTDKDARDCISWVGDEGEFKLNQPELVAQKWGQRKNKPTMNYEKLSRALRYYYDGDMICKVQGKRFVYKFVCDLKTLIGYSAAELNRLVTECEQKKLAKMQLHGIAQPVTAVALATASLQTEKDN
# Procedure, shortened: as §1
# ERG = molecular target: T4, ERG (Homo sapiens, UniProt P11308 1-479)
# T4 sequence: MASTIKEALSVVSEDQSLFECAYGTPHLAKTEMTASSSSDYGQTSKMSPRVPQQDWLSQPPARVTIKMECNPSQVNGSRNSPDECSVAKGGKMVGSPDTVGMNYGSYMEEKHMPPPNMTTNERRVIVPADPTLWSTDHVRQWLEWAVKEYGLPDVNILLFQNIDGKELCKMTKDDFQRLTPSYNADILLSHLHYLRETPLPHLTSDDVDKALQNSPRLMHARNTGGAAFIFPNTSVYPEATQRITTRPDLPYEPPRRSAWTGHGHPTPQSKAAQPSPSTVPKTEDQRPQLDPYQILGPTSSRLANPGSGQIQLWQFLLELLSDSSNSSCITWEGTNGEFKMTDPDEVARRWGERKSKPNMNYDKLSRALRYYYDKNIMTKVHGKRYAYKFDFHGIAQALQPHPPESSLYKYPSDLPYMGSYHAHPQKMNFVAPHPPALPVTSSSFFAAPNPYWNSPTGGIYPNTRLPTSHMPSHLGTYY
# Procedure, shortened: as §1
# ELF1 = ELF1 (Homo sapiens, UniProt P32519 1-619)
# Procedure, shortened: as §1
# EHF = molecular target: T5, EHF (Homo sapiens, UniProt Q9NZC4 1-300)
# T5 sequence: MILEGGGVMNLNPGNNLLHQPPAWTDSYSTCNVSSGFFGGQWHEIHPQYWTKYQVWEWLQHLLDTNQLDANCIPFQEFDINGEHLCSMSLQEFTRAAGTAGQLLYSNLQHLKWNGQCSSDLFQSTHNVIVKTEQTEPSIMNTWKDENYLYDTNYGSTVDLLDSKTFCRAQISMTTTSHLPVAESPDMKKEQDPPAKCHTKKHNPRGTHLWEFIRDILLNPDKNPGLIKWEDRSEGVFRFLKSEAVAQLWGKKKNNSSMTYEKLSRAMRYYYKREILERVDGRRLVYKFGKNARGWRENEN
# Procedure, shortened: as §1
# SPI1 = SPI1 (Homo sapiens, UniProt P17947 1-270)
# Procedure, shortened: as §1
# SPIB = SPIB (Homo sapiens, UniProt Q01892 1-262)
# Procedure, shortened: as §1
# ELK3 = molecular target: T6, ELK3 (Homo sapiens, UniProt P41970 1-407)
# T6 sequence: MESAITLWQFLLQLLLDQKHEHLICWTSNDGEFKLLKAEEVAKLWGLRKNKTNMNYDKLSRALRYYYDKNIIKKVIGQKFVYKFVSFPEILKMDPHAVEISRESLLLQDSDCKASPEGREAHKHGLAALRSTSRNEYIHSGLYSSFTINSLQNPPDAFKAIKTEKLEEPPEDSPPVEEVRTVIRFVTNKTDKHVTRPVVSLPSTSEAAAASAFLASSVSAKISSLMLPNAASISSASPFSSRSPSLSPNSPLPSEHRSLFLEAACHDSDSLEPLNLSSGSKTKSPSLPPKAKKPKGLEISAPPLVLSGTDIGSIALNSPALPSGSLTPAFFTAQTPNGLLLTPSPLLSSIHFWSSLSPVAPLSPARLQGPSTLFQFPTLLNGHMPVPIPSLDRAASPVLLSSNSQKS
# Procedure, shortened: as §1
# Chain of ELF1 (P32519 whole entry): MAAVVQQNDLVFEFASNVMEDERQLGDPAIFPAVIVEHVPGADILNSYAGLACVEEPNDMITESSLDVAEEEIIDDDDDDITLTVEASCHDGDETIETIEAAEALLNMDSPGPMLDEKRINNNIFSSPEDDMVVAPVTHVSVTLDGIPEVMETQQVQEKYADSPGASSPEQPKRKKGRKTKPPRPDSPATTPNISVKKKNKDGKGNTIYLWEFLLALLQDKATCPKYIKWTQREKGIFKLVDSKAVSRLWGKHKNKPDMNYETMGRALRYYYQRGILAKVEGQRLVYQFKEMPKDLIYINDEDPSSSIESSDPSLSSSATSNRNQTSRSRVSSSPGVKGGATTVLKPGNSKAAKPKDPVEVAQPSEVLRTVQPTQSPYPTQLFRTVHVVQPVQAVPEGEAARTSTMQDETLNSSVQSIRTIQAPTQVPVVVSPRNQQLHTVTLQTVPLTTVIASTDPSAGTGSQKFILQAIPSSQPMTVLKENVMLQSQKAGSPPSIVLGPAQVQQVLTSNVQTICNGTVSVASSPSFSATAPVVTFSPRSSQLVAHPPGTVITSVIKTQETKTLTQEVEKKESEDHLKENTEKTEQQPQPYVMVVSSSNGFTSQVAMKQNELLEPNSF
# Chain of SPIB (Q01892 whole entry): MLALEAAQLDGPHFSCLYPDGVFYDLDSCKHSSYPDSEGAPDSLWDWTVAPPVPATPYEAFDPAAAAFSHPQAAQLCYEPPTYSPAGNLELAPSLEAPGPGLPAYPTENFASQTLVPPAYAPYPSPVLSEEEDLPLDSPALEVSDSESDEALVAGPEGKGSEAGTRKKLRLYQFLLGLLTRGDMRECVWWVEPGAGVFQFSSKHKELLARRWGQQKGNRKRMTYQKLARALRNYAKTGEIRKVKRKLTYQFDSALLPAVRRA
sequence,measurement,setting,value
CAAAAC,binding signal,FLI1,"1.19 fold enrichment (6-mer frequency, TF over GST control)"
same,binding signal,ELK1,"1.27 fold enrichment (6-mer frequency, TF over GST control)"
same,binding signal,GABPA,"1.3 fold enrichment (6-mer frequency, TF over GST control)"
same,binding signal,ERG,"1.23 fold enrichment (6-mer frequency, TF over GST control)"
same,binding signal,ELF1,"1.28 fold enrichment (6-mer frequency, TF over GST control)"
same,binding signal,EHF,"1.26 fold enrichment (6-mer frequency, TF over GST control)"
same,binding signal,SPI1,"1.38 fold enrichment (6-mer frequency, TF over GST control)"
same,binding signal,SPIB,"1.23 fold enrichment (6-mer frequency, TF over GST control)"
same,binding signal,ELK3,"1.21 fold enrichment (6-mer frequency, TF over GST control)"

# — paper PMC7862700, “An all-to-all approach to the identification of sequence-specific readers for epigenetic DNA modifications on cytosine”
